Data from the supplement of paper PMC10849652.
About 7,900 targets were measured; listed, in parts, are those with a hit and a random draw of the rest. About 0.6% of all pairs of compound and target were hits. Values without a mark were called inactive.

Assays:
Assay in all cases: log2 fold change, soluble protein after heating vs DMSO (PISA); higher = thermal stabilisation; K562 cells, 10 uM, 30 min; active = over 0.2 and 3.5 SD of the protein, either way, in both replicates (recomputed)
[1] = compound: C1=CC=C(C=C1)[C@H](COC2=CC3=C(C=C2)NC(=O)N3)NC(=O)C4=CC=CN(C4=O)CC5=CC(=C(C=C5)F)F
Outline: (§1)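 K562 cells at 2×10^6 cells/mL were treated for 30 min with 10 μM compound, and aliquots were heated for 3 min over 48°C-58°C before pooling. Extraction used PBS with 0.5% NP-40 at 4°C, and soluble protein was the supernatant after 21,000xg for 90 min, measured by TMTpro 16plex LC-MS/MS with channel sums equalised. Thermal stability values, relative to control samples and from duplicates, are log2 fold changes.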

[2] = compound: CC1=C(SC2=C1C(=N[C@H](C3=NN=C(N32)C)CC(=O)N)C4=CC=C(C=C4)Cl)C
Outline: as §1

[3] = compound: CC1=C2C(=CC=C1)N=C(N(C2=O)C3=CC=CC=C3C)CN4C=NC5=C(N=CN=C54)N
Outline: as §1

[4] = compound: Cc1sc2c(c1C)C(c1ccc(Cl)cc1)=N[C@@H](CC(=O)OC(C)(C)C)c1nnc(C)n1-2
Outline: as §1

[5] = compound: c1ccc([C@@H]2C[C@H]2NC2CCNCC2)cc1
Outline: as §1

Sequence of UniProt P41440 (P41440 whole entry, looked up): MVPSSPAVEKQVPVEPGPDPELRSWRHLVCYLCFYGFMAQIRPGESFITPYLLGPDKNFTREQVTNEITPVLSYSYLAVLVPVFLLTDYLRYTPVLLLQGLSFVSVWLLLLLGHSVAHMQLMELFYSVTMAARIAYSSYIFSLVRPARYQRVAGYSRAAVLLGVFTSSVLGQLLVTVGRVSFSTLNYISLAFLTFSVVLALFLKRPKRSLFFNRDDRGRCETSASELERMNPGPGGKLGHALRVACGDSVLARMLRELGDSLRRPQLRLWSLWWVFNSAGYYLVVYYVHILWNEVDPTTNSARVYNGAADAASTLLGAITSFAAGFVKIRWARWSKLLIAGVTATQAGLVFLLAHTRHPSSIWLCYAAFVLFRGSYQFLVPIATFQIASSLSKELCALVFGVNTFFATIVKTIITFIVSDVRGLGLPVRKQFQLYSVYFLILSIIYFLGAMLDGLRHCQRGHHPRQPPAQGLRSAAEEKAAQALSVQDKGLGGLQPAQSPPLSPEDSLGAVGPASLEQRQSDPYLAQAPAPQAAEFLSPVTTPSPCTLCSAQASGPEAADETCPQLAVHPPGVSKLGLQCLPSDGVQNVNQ
Sequence of UniProt Q96T51 (Q96T51 whole entry, looked up): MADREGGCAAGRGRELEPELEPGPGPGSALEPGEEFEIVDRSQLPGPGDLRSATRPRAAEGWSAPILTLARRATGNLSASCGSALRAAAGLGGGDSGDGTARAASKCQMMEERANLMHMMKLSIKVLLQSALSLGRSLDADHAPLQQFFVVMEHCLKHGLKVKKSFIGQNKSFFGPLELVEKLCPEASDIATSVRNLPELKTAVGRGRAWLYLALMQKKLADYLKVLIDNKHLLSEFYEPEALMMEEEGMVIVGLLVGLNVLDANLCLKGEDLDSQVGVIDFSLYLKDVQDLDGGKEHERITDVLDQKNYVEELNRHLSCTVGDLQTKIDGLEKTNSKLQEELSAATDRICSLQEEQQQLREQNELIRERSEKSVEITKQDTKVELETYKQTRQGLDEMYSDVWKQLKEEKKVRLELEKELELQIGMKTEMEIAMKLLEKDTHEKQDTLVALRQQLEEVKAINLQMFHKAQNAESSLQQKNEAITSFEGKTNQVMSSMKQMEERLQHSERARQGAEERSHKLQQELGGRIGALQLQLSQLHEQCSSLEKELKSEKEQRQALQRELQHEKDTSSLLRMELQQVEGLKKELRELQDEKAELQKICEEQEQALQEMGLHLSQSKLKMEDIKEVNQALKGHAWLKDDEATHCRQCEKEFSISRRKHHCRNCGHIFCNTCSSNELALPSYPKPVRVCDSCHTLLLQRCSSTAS
Sequence of UniProt Q8IZQ5 (Q8IZQ5 whole entry, looked up): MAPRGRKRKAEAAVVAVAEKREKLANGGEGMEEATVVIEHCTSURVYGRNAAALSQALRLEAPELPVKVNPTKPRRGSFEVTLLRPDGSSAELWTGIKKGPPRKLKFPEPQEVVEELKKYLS
Sequence of UniProt Q86TU7 (Q86TU7 whole entry, looked up): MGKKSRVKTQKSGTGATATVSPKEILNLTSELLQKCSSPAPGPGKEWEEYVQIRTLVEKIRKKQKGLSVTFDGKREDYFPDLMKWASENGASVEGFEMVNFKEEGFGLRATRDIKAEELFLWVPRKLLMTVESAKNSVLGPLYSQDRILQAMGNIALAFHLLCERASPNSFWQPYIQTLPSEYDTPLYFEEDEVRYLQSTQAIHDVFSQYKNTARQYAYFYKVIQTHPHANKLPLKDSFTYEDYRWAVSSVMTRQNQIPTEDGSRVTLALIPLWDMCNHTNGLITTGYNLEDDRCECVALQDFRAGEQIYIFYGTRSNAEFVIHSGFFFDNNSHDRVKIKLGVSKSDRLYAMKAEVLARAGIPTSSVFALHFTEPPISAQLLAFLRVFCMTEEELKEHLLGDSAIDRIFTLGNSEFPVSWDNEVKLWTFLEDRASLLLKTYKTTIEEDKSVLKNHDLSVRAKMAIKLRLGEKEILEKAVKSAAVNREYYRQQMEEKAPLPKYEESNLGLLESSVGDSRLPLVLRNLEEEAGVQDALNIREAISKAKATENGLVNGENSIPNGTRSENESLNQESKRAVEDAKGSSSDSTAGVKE
Sequence of UniProt Q9NQG5 (Q9NQG5 whole entry, looked up): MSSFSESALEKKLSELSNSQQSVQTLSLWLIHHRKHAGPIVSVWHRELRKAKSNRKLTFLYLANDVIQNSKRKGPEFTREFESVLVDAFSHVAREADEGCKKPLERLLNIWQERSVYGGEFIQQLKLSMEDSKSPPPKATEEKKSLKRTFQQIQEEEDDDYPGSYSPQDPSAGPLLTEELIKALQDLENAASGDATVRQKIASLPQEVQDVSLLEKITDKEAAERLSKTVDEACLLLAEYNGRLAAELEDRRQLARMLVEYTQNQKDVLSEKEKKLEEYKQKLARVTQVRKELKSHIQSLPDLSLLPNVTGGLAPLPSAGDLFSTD
Sequence of UniProt Q8NBN7 (Q8NBN7 whole entry, looked up): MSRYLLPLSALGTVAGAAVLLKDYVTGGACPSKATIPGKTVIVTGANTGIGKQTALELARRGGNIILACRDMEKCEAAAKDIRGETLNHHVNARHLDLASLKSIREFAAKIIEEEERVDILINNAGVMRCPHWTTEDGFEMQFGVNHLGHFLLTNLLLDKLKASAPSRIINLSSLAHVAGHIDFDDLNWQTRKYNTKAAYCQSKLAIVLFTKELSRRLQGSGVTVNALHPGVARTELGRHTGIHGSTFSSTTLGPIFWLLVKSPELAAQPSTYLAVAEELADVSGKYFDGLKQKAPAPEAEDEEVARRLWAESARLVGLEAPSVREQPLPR
Sequence of UniProt Q99643 (Q99643 whole entry, looked up): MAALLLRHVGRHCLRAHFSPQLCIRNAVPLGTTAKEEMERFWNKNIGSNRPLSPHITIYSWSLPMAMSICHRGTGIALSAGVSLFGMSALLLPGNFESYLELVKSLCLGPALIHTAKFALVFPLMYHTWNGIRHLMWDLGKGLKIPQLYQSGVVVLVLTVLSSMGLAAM
Sequence of UniProt Q86VR2 (Q86VR2 whole entry, looked up): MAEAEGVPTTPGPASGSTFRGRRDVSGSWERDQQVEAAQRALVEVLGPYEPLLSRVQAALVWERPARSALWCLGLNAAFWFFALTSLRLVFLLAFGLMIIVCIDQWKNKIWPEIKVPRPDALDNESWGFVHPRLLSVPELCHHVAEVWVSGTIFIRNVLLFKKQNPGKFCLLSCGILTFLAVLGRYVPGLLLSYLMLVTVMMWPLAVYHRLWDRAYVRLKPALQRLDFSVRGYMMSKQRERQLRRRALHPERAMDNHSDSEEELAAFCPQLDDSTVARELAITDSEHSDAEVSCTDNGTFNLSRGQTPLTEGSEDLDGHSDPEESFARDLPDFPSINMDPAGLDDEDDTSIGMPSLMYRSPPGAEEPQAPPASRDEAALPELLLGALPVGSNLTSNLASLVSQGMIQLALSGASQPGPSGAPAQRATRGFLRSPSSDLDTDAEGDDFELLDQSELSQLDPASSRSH
Sequence of UniProt Q9GZR1 (Q9GZR1 whole entry, looked up): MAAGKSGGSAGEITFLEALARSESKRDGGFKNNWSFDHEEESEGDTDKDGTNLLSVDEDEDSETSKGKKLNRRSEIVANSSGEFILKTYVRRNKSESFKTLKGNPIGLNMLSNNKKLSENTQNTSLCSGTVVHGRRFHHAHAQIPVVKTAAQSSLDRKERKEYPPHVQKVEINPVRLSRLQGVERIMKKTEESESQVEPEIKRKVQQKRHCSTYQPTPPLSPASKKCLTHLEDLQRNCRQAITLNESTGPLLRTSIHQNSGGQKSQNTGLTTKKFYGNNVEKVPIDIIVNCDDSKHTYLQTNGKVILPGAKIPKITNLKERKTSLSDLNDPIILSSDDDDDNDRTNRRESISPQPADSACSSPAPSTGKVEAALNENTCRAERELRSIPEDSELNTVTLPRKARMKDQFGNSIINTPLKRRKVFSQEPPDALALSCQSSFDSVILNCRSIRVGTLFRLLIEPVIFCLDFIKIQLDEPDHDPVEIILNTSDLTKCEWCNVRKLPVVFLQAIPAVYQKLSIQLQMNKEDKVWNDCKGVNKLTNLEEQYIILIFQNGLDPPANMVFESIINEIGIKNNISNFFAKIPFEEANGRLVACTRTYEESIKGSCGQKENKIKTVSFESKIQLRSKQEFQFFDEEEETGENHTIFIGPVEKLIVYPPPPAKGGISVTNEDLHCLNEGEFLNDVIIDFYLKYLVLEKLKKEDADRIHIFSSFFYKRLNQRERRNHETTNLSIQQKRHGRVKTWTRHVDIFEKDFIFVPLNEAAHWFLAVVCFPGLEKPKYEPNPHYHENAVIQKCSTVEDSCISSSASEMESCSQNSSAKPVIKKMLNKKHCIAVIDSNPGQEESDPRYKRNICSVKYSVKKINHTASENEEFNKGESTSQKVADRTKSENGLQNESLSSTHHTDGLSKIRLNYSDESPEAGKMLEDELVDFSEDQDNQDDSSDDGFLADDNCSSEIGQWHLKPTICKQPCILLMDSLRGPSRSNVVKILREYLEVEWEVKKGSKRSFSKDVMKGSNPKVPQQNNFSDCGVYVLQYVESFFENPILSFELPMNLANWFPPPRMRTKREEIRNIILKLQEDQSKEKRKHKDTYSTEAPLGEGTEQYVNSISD
Sequence of UniProt Q15050 (Q15050 whole entry, looked up): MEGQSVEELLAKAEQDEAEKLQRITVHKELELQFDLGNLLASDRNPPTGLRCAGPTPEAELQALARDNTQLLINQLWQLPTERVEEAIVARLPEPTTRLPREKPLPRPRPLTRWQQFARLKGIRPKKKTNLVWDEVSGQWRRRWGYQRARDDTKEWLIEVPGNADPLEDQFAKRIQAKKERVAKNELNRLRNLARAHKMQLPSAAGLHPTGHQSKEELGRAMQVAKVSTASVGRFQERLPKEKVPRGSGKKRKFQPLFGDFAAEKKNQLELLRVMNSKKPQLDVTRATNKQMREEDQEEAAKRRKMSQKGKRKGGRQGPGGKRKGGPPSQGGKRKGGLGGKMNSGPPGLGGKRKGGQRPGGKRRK
Sequence of UniProt Q15382 (Q15382 whole entry, looked up): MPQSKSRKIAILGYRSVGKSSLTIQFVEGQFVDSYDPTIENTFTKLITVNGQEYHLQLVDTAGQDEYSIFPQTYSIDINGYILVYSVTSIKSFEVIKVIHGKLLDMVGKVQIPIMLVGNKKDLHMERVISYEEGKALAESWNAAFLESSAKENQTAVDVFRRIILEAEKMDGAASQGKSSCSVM

Row | Target | log2 fold change [1] | log2 fold change [2] | log2 fold change [3] | log2 fold change [4] | log2 fold change [5]
1 | RECQL (UniProt P46063) | -0.012 | 0.087 | 0.015 | -0.029 | -0.02
2 | RPRD1B (UniProt Q9NQG5) | -0.006 | 0.06 | 0.043 | 0.009 | 0.014
3 | RPS27A (UniProt P62979) | 0.076 | -0.111 | -0.281 | 0.108 | -0.025
4 | SELENOH (UniProt Q8IZQ5) | 0.049 | -0.107 | -0.258 | -0.028 | 0.08
5 | SEC23IP (UniProt Q9Y6Y8) | -0.037 | 0.001 | 0.063 | 0.031 | -0.037
6 | SENP6 (UniProt Q9GZR1) | 0.023 | 0.014 | 0.048 | 0.022 | 0.056
7 | SDHC (UniProt Q99643) | -0.052 | 0.004 | -0.056 | -0.018 | 0.163
8 | RSPRY1 (UniProt Q96DX4) | -0.009 | 0.024 | 0.012 | -0.026 | 0.029
9 | RAB5C isoform 2 (UniProt P51148) | -0.007 | -0.009 | -0.022 | 0.011 | 0.018
10 | SEPTIN5 (UniProt G3XAH0) | 0.002 | -0.014 | 0.061 | -0.043 | -0.031
11 | SCAMP2 (UniProt O15127) | 0.061 | 0.026 | -0.041 | -0.105 | -0.048
12 | RDH11 (UniProt Q8TC12) | 0.258 | 0.06 | 0.266 | 0.115 | -0.058
13 | SETD3 (UniProt Q86TU7) | -0.017 | 0.018 | 0.061 | 0.021 | -0.005
14 | SKP1 (UniProt P63208) | -0.035 | -0.008 | 0 | -0.036 | -0.017
15 | RETREG3 (UniProt Q86VR2) | 0.076 | 0.085 | 0.007 | -0.046 | -0.037
16 | RARS (UniProt P54136) | -0.057 | -0.081 | -0.02 | 0.169 | 0.024
17 | RPS3A (UniProt P61247) | 0.053 | -0.162 | -0.139 | 0.099 | 0
18 | ROCK1 (UniProt Q13464) | -0.017 | 0.027 | 0.032 | -0.018 | -0.015
19 | RNF185 (UniProt Q96GF1) | -0.157 | 0 | 0.006 | 0.104 | -0.168
20 | SCPEP1 (UniProt Q9HB40) | 0.006 | -0.006 | -0.001 | 0.007 | -0.007
21 | SLC1A5 (UniProt Q15758) | -0.003 | 0.035 | -0.026 | 0.013 | 0.022
22 | RPS13 (UniProt P62277) | 0.142 | -0.234 | -0.246 | 0.213 | 0
23 | RHOA (UniProt P61586) | 0.01 | -0.058 | -0.095 | -0.041 | 0.021
24 | RPS14 (UniProt P62263) | 0.041 | -0.162 | -0.238 | 0.078 | -0.036
25 | SIRT2 (UniProt Q8IXJ6) | -0.075 | 0.107 | 0.105 | 0.093 | -0.016
26 | RDH13 (UniProt Q8NBN7) | -0.013 | 0.052 | 0.032 | 0.013 | -0.062
27 | RAC1 (UniProt P63000) | -0.046 | 0.017 | -0.111 | -0.098 | 0.033

Row | Target | log2 fold change [1] | log2 fold change [2] | log2 fold change [3] | log2 fold change [4] | log2 fold change [5]
28 | RRS1 (UniProt Q15050) | 0.168 | -0.368 | -0.187 | 0.246 | -0.006
29 | RPS9 (UniProt P46781) | 0.073 | -0.19 | -0.24 | 0.134 | 0
30 | RNASET2 (UniProt O00584) | 0.037 | -0.038 | 0.063 | -0.013 | 0.012
31 | RUFY1 (UniProt Q96T51) | -0.006 | -0.029 | 0.041 | 0.002 | -0.028
32 | RNASEH2A (UniProt O75792) | -0.008 | 0.065 | 0.183 | -0.025 | -0.01
33 | RPS12 (UniProt P25398) | 0.032 | -0.092 | -0.066 | 0.011 | -0.019
34 | RMC1 (UniProt Q96DM3) | -0.009 | 0.064 | 0.1 | 0.019 | 0.063
35 | RB1 (UniProt P06400) | -0.038 | 0.064 | 0.048 | 0.011 | 0
36 | RBM4 (UniProt Q9BWF3) | -0.029 | -0.074 | -0.011 | 0.009 | 0.073
37 | RAP1GDS1 isoform 5 (UniProt P52306) | -0.093 | -0.01 | 0.119 | -0.001 | -0.009
38 | SERPINA7 (UniProt P05543) | -0.014 | -0.001 | 0.1 | 0.12 | 0.128
39 | SLC19A1 (UniProt P41440) | -0.025 | 0.065 | 0.045 | -0.013 | 0.017
40 | RBM8A (UniProt Q9Y5S9) | -0.02 | -0.005 | -0.062 | 0.029 | 0.045
41 | RPS6KA2 isoform 2 (UniProt Q15349) | -0.016 | 0.045 | 0.087 | -0.015 | -0.02
42 | RNF187 (UniProt Q5TA31) | -0.047 | 0.07 | -0.033 | -0.083 | -0.033
43 | SDCBP (UniProt O00560) | 0.029 | -0.031 | -0.067 | 0.04 | -0.102
44 | RTN4IP1 (UniProt Q8WWV3) | 0 | 0.07 | 0.999 (active) | -0.051 | -0.108
45 | RHEB (UniProt Q15382) | 0.008 | 0.04 | 0.055 | -0.048 | -0.001
46 | RPA1 (UniProt P27694) | -0.032 | 0.025 | 0.087 | -0.047 | 0.011
47 | RANBP2 (UniProt P49792) | -0.094 | 0 | 0.114 | -0.085 | -0.089
48 | REEP4 (UniProt Q9H6H4) | -0.004 | -0.034 | -0.023 | 0.081 | 0.003
49 | RNPEP (UniProt Q9H4A4) | -0.043 | 0.05 | 0.047 | -0.015 | -0.021
50 | RAF1 isoform 2 (UniProt P04049) | -0.08 | 0.201 | 0.222 | -0.07 | -0.105
51 | RRAGB (UniProt Q5VZM2) | 0.046 | -0.028 | -0.088 | -0.01 | 0.02
52 | RPS2 (UniProt P15880) | 0.123 | -0.222 | -0.222 | 0.113 | 0
53 | RPL38 (UniProt P63173) | 0.012 | -0.03 | -0.046 | 0.053 | 0.013
